From PubChem BioAssay (NCI)
Compounds without any hit were thinned out: in the full panel of roughly 79,000, 15% have a hit. Active and inactive are the calls of the source. No stated cut-off is given here; in the data, active means growth inhibition above about 70%; inactive means the rest.

How the values were obtained:
[1] = NCI Yeast Anticancer Drug Screen. Data for the rad52 strain (AID 147);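 further: 0% = growth of vehicle-treated control cultures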; conditions: S. cerevisiae rad52 mutant growth inhibition, stronger effect = higher value
Method in brief: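 Measured: yeast growth inhibition. System: strain with a defined DNA damage repair alteration. Reference: vehicle-treated control cultures.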

[2] = NCI Yeast Anticancer Drug Screen. Data for the wt1 strain (AID 149);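 further: 0% = growth of vehicle-treated wt1 cultures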; conditions: S. cerevisiae wt1 strain (SPY 50644) growth inhibition, stronger effect = higher value
Method in brief: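 The wt1 strain was treated with compounds, and growth was compared with vehicle-treated cultures to give inhibition.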

[3] = NCI Yeast Anticancer Drug Screen. Data for the rad50EPP+ strain (AID 151);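 further: 0% = growth of vehicle-treated control cultures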; conditions: S. cerevisiae rad50 mutant strain, stronger effect = higher value
Method in brief: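 One strain with a rad50 alteration (rad50EPP+) was compound-treated, its growth then compared to that of vehicle controls.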

[4] = NCI Yeast Anticancer Drug Screen. Data for the mgt1 strain (AID 153); conditions: S. cerevisiae mgt1 mutant growth inhibition, stronger effect = higher value
Method in brief: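 After exposure of the mgt1 yeast mutant to compound, growth was measured and reported as inhibition compared with vehicle controls.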

[5] = NCI Yeast Anticancer Drug Screen. Data for the rad50 strain (AID 155);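 further: 0% = growth of vehicle-only cultures of the same strain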; conditions: S. cerevisiae rad50 strain growth inhibition, stronger effect = higher value
Method in brief: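 Cells are treated with compound, grown, and their growth is then scored against vehicle-only cultures of the same repair-deficient yeast strain.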

[6] = NCI Yeast Anticancer Drug Screen. Data for the rad14 strain (AID 159);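 further: 0% = growth of vehicle-treated control cultures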; conditions: S. cerevisiae rad14 strain growth inhibition, stronger effect = higher value
Method in brief: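 Readout: yeast growth inhibition, referenced to vehicle-only cultures. Strain bears a defined alteration in DNA damage repair.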

[7] = NCI Yeast Anticancer Drug Screen. Data for the sgs1 mgt1 strain (AID 161);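 further: 0% = growth of cultures given vehicle only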; conditions: S. cerevisiae sgs1 mgt1 strain, stronger effect = higher value
Method in brief: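 Genetically altered yeast, compound exposure, growth inhibition relative to vehicle.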

[8] = NCI Yeast Anticancer Drug Screen. Data for the CLN2oe strain (AID 163);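 further: 0% = growth of vehicle-only control cultures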; conditions: S. cerevisiae CLN2oe strain, stronger effect = higher value
Method in brief: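 Here, growth inhibition in a cell-cycle-altered yeast strain after compound exposure was quantified against vehicle control growth.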

[9] = NCI Yeast Anticancer Drug Screen. Data for the cln2 rad14 strain (AID 165);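 further: 0% = growth equal to vehicle treated cultures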; conditions: S. cerevisiae cln2 rad14 strain, stronger effect = higher value
Method in brief: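 Growth of compound-exposed yeast (cln2 rad14 genotype) measured and expressed as inhibition relative to vehicle.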

[10] = NCI Yeast Anticancer Drug Screen. Data for the bub3 strain (AID 167); conditions: S. cerevisiae bub3 mutant strain, stronger effect = higher value
Method in brief: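 Part of a panel of yeast mutants defective in DNA damage repair or cell cycle regulation. Each strain is grown with compound, and inhibition is calculated relative to solvent-treated cultures.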

[11] = NCI Yeast Anticancer Drug Screen. Data for the wt2 strain (AID 169);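 further: 0% = growth of vehicle-treated yeast cultures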; conditions: S. cerevisiae wt2 strain growth inhibition, stronger effect = higher value
Method in brief: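 Genetically defined yeast strains from a DNA-repair/cell-cycle panel were used. Compound-exposed yeast growth was measured, and the inhibition was calculated relative to vehicle treatment.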

[12] = NCI Yeast Anticancer Drug Screen. Data for the mlh1 strain (AID 171);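 further: 0% = growth of vehicle-treated control cultures of the same strain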; conditions: S. cerevisiae mlh1 strain growth inhibition, stronger effect = higher value
Method in brief: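 Here the genetically defined yeast mutant is grown with each compound, and the extent to which its growth falls below that of vehicle-exposed cells is reported.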

[13] = NCI Yeast Anticancer Drug Screen. Data for the sgs1 strain (AID 173);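 further: 0% = growth of vehicle-only control cultures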; conditions: S. cerevisiae sgs1 mutant, stronger effect = higher value
Method in brief: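 Relative growth inhibition, referenced to vehicle, was determined in a yeast strain with a defined alteration affecting DNA damage repair or cell cycle control after compound exposure.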

[14] = NCI Yeast Anticancer Drug Screen. Data for the mlh1 rad18 strain (AID 175); conditions: S. cerevisiae mlh1 rad18 strain growth inhibition, stronger effect = higher value
Method in brief: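 In this whole-cell yeast screen, a strain with altered DNA damage repair is challenged with compound, and its growth is measured against matched vehicle-treated controls.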

[15] = NCI Yeast Anticancer Drug Screen. Data for the rad18 strain (AID 177); conditions: S. cerevisiae rad18 mutant growth inhibition, stronger effect = higher value
Method in brief: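 Screen uses a yeast strain with a defined lesion in DNA damage repair; compound effect is read as loss of growth compared to untreated vehicle cultures.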

[16] = NCI Yeast Anticancer Drug Screen. Data for the mec2-1 strain (AID 157); conditions: S. cerevisiae mec2-1 strain, stronger effect = higher value
Method in brief: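 Test agents were screened against the mec2-1 yeast strain, with defined DNA repair or cell cycle alteration. Growth was scored as inhibition against vehicle-only controls.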

[17] = at 5.0 µM (retest, dose inferred, filed as 0.5)
[18] = at 50.0 µM (retest, dose inferred, filed as 5.0)

Measured: growth inhibition

COc1cc(CSc2ccc(O)cc2)cc(O)c1O
active: [7]; at 50.0 µM 74.7% | [14]; at 50.0 µM 73.5%
inactive: [1]; at 1.2 µM 2% | [1]; at 3.7 µM 3% | [1]; at 11.0 µM 5% | [1]; at 33.0 µM 7% | [1]; at 100.0 µM 8% | [2]; at 1.2 µM 0% | [2]; at 3.7 µM 0% | [2]; at 11.0 µM 1% | [2]; at 33.0 µM -2% | [2]; at 100.0 µM -1% | [3]; at 1.2 µM -3% | [3]; at 3.7 µM -4% | [3]; at 11.0 µM -6% | [3]; at 33.0 µM -6% | [3]; at 100.0 µM 0% | [4]; at 1.2 µM 1% | [4]; at 3.7 µM -3% | [4]; at 11.0 µM 1% | [4]; at 33.0 µM 0% | [4]; at 100.0 µM 2% | [5]; at 1.2 µM 3% | [5]; at 3.7 µM 6% | [5]; [17] 5% | [5]; at 11.0 µM -2% | [5]; at 33.0 µM 6% | [5]; [18] 42% | [5]; at 50.0 µM 60.8% | [5]; at 100.0 µM 6% | [6]; at 1.2 µM 1% | [6]; at 3.7 µM 2% | [6]; at 11.0 µM 5% | [6]; at 33.0 µM 0% | [6]; at 100.0 µM 1% | [7]; [17] -3% | [7]; [18] 30% | [8]; at 1.2 µM 6% | [8]; at 3.7 µM 8% | [8]; at 11.0 µM 10% | [8]; at 33.0 µM 12% | [8]; at 100.0 µM 17% | [9]; [17] 18% | [9]; [18] 14% | [9]; at 50.0 µM 36% | [10]; at 1.2 µM 6% | [10]; at 3.7 µM 10% | [10]; [17] -7% | [10]; at 11.0 µM 11% | [10]; at 33.0 µM 9% | [10]; [18] 14% | [10]; at 50.0 µM 61.2% | [10]; at 100.0 µM 6% | [11]; at 1.2 µM 1% | [11]; at 3.7 µM 1% | [11]; at 11.0 µM 0% | [11]; at 33.0 µM -1% | [11]; at 100.0 µM 1% | [12]; at 1.2 µM 4% | [12]; at 3.7 µM 0% | [12]; at 11.0 µM 3% | [12]; at 33.0 µM 2% | [12]; at 100.0 µM 3% | [13]; at 1.2 µM -1% | [13]; at 3.7 µM -2% | [13]; at 11.0 µM -1% | [13]; at 33.0 µM -1% | [13]; at 100.0 µM 2% | [14]; [17] 13% | [14]; [18] -1% | [15]; at 1.2 µM -2% | [15]; at 3.7 µM 1% | [15]; at 11.0 µM 2% | [15]; at 33.0 µM -10% | [15]; at 100.0 µM 10%

O=[N+]([O-])c1cc(Cl)cnc1Br
active: [1]; at 11.0 µM 75% | [1]; at 33.0 µM 92% | [1]; at 100.0 µM 97% | [3]; at 3.7 µM 71% | [3]; at 11.0 µM 88% | [3]; at 33.0 µM 96% | [3]; at 100.0 µM 98% | [5]; at 11.0 µM 81% | [5]; at 33.0 µM 90% | [5]; [18] 82% | [5]; at 50.0 µM 88.5% | [5]; at 100.0 µM 98% | [16]; at 33.0 µM 85% | [16]; [18] 70% | [16]; at 50.0 µM 76.7% | [16]; at 100.0 µM 88% | [13]; at 100.0 µM 82% | [15]; at 100.0 µM 87%
inactive: [1]; at 1.2 µM 23% | [1]; at 3.7 µM 46% | [2]; at 1.2 µM 1% | [2]; at 3.7 µM 4% | [2]; at 11.0 µM 7% | [2]; at 33.0 µM 8% | [2]; at 100.0 µM 20% | [3]; at 1.2 µM 35% | [5]; at 1.2 µM 28% | [5]; at 3.7 µM 47% | [5]; [17] -49% | [16]; at 1.2 µM 6% | [16]; at 3.7 µM 43% | [16]; [17] 22% | [16]; at 11.0 µM 69% | [6]; at 1.2 µM 4% | [6]; at 3.7 µM 1% | [6]; at 11.0 µM 10% | [6]; at 33.0 µM 14% | [6]; at 100.0 µM 31% | [7]; [17] -50% | [7]; [18] -19% | [7]; at 50.0 µM 8.35% | [8]; at 1.2 µM -4% | [8]; at 3.7 µM -1% | [8]; at 11.0 µM 4% | [8]; at 33.0 µM 4% | [8]; at 100.0 µM 8% | [9]; [17] -56% | [9]; [18] -74% | [9]; at 50.0 µM 3.2% | [10]; at 1.2 µM -8% | [10]; at 3.7 µM -10% | [10]; [17] -74% | [10]; at 11.0 µM -6% | [10]; at 33.0 µM -2% | [10]; [18] -70% | [10]; at 50.0 µM -8.3% | [10]; at 100.0 µM 30% | [11]; at 1.2 µM 0% | [11]; at 3.7 µM 1% | [11]; at 11.0 µM 2% | [11]; at 33.0 µM 5% | [11]; at 100.0 µM 20% | [12]; at 1.2 µM 6% | [12]; at 3.7 µM 8% | [12]; at 11.0 µM 6% | [12]; at 33.0 µM 12% | [12]; at 100.0 µM 27% | [13]; at 1.2 µM 14% | [13]; at 3.7 µM 25% | [13]; at 11.0 µM 30% | [13]; at 33.0 µM 40% | [14]; [17] -109% | [14]; [18] -48% | [14]; at 50.0 µM 28.1% | [15]; at 1.2 µM 6% | [15]; at 3.7 µM 10% | [15]; at 11.0 µM 18% | [15]; at 33.0 µM 35%
